From PubChem BioAssay (NCATS) come the findings set out here.

Inconclusive results are not listed. Calls of active or inactive are those of the source. Calls follow the shape of the dose curve; as a rule, active = well fitted inhibition curve with a large enough effect; inconclusive = small, poorly fitted or top-dose-only effect; inactive = flat fitted curve, though single readings scatter. *1 amine or outer side, *2 acyl side, *3 side chain or, on linkers, in order; H or OH if unused. Where a SMILES comes first, the peptide text is derived from it. Bridges are numbered along the chain shown (N, C = ends). [ ]: non-standard residue; d: D form. The star is where a group is joined. ξ: configuration not given here. ξhTyr(3S-OH,4S-OH,3'-OSO3H) = NC(C(=O)O)[C@H](O)[C@@H](O)c1ccc(O)c(OS(=O)(=O)O)c1; Orn(4R-OH,5R-OH) = O=C([C@H](C[C@@H](O)[C@@H](O)N[*:3])N[*:1])[*:2]; X2 = CCCCCOc1ccc(-c2cc(-c3ccc(C(=O)*)cc3)no2)cc1; X3 = C[C@H]1CN([*:1])C(C(=O)[*:2])[C@H]1O; ξGln(3R-OH) = NC(=O)C[C@@H](O)C(N)C(=O)O; ξPro(4R-OH) = O=C(O)C1C[C@@H](O)CN1; ξThr(3R) = C[C@@H](O)C(N)C(=O)O
% is scaled to controls: 0 for no effect and ±100 for the full control effect.

This assay has as its system KB-3-1. As to the kind of experiment: Cytotoxic Profiling of Annotated Libraries Using Quantitative High-Throughput Screening (AID 1296008). Also: nearly all actives have a fitted effect of over 60% in size. The note with it: Five cell lines viability, CellTiter-Glo ATP luminescence, 48-72 h; max response: active compounds read low. In outline: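 Cells exposed to compounds for 48 or 72 hr at 37 degrees Celsius. Viability read as ATP-coupled luminescence with CellTiter-Glo after 10 min at room temperature.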
(In general: ATP-based viability assays read luminescence as a measure of living cells.)
Regarding `C[C@@H]1O[C@@H](O[C@H]2[C@H](O[C@H]3[C@H](O[C@H]4CC[C@@]5(C)C(CC[C@]6(C)C5CC=C5[C@@H]7CC(C)(C)C[C@@H](O)[C@]7(C)CC[C@]56C)[C@@]4(C)CO)O[C@H](C(=O)O)[C@@H](O)[C@@H]3O)O[C@H](CO)[C@H](O)[C@@H]2O)[C@H](O)[C@H](O)[C@H]1O` (stereo partly drawn), the result was inactive.
The same measure, in the same setting: to `OC[C@@]1(O)CO[C@@H](OC[C@H]2O[C@@H](OCc3ccccc3)[C@H](O)[C@@H](O)[C@@H]2O)[C@@H]1O` belongs “inactive”.
In the case of `COc1ccc2c(c1)C=C1Cn3c-2c(C2CCCCC2)c2ccc(cc23)C(=O)NS(=O)(=O)N(C)CCOCCN(C)C1=O`, the max response is -5.47% (inactive).
As for `CCNC(=O)C1CC(F)(c2ccc(CN3CCCC3)c(F)c2)C1` (stereo not drawn), the max response is 3.84% (inactive).
Turning to `CCC(=O)N1CCc2cc(OC)c(O)cc2C1`, the max response is -5.14% (inactive).
Same read-out and setting: to `O=C(Cc1ccc(Cl)cc1)Nc1cnccc1C(=O)O` belongs 1.29% (inactive).
Take `O=C(O)C(Cc1ccccc1)NC(=O)C1CCCN1` (stereo not drawn) (H-Pro-Phe-OH; configuration not given here): the call was inactive.
As for `COc1c(C)c(OCC(O)C(C)(C)O)cc2c1CNC2=O` (stereo not drawn), the max response was 5.28% (inactive).
Take `Cc1c(O)cc2c(c1O)COC1(O)CCCOC21` (stereo not drawn): the call was inactive.
Still for that read-out and setting: to `C[C@H]1[C@H](C)CC[C@]2(C(=O)OC3OC(CO)C(O)C(O)C3O)CC[C@]3(C(=O)O)C(=CCC4[C@@]5(C)CC[C@H](O[C@@H]6O[C@@H](C)[C@H](OC7OC(CO)C(O)C(O)C7O)[C@@H](O)[C@H]6O)C(C)(C)C5CC[C@]43C)[C@H]12` (stereo partly drawn) belongs “inactive”.
As for `COc1cc(C(C)=O)ccc1O[C@@H]1O[C@H](CO[C@@H]2OC[C@@H](O)[C@H](O)[C@H]2O)[C@@H](O)[C@H](O)[C@H]1O`, the max response was 7.17% (inactive).
For the molecule `COC(=O)c1[nH]c(=O)c2ccccc2c1-c1ccc[nH]1`, the result was inactive.
`C=C1C2(C)CC3C4(C)OC(C5OC56C4=CC(=O)OC6(C)C)C3(C)C13C(=O)OC(C)C3(O)C2=O` (stereo not drawn): the max response is 7.16% (inactive).
Same read-out and setting: to `O=C(O)Cn1nnc(-c2ccc(CN(CCCCOc3ccc(CN4CCCC4)cc3)CCc3ccccc3)cc2)n1` belongs 9.81% (inactive); to `CC1CC2OCC3(O)CCC(O)C(C14CC(c1ccoc1)OC4=O)C23CO` (stereo not drawn), 9.94% (inactive).
On the same count and under the same terms, to `C=C(C(=O)O)[C@@H]1CC[C@H](C)[C@@H]2CC(=O)C(C)=C2C1` belongs 3.54% (inactive).
Take `O=C(Cn1c2ccccc2c2nc3n(c(=O)c21)CCS3)N1CCCC1`: the call was inactive.
The same measure, in the same setting: to `O=C(O)c1ccc(NC(=O)[C@H](CC2CCCC2)n2cnc(C(F)(F)F)c2)nc1` belongs “inactive”.
On the same count and under the same terms, to `COC(=O)[C@H](Cc1ccc([N+](=O)[O-])cc1)NC(=O)c1cccc2ccccc12` belongs “inactive”.
`CC(=O)OCC1=CCC2C(C)(C)CCCC2(C)C12CCC(C)(CC(=O)O)O2` (stereo not drawn): the max response is 5.22% (inactive).
The same measure, in the same setting: to `COc1cc(C(CO)C(OC2OC(CO)C(O)C(O)C2O)c2ccc(O)c(OC)c2)ccc1O` (stereo not drawn) belongs 3.11% (inactive).
With `CCOC(=O)C1=C(N)Oc2ccc(Cl)cc2C1C(C#N)C(=O)OCC` (stereo not drawn), the result was inactive.
For the molecule `O=C(O)CC1CCC(c2ccc(-c3ccc(Nc4ccc(C(F)(F)F)nc4)cn3)cc2)CC1` (stereo not drawn), the max response was -6.84% (inactive).
On the same count and under the same terms, to `COC(=O)[C@@H](NC(=O)[C@H](CC(C)C)NC(=O)N(Cc1ccccc1)C[C@@H](O)[C@H](Cc1ccccc1)NC(=O)OC(C)(C)C)C(C)C` belongs -5.6% (inactive).
`CC(O)C(O)/C=C/C=C/C(=O)O[C@@H]1C=C(C(=O)O)[C@](O)(CO)[C@@]2(C)CCCC(C)(C)[C@H]12` (stereo partly drawn): the max response is 4.17% (inactive).
On to `CCCCCOc1ccc(-c2cc(-c3ccc(C(=O)N[C@H]4C[C@@H](O)[C@@H](O)NC(=O)C5[C@@H](O)[C@@H](C)CN5C(=O)C([C@H](O)CC(N)=O)NC(=O)C([C@H](O)[C@@H](O)c5ccc(O)c(OS(=O)(=O)O)c5)NC(=O)C5C[C@@H](O)CN5C(=O)C([C@@H](C)O)NC4=O)cc3)no2)cc1` (stereo partly drawn) (X2-[Orn(4R-OH,5R-OH)][ξThr(3R)][ξPro(4R-OH)][ξhTyr(3S-OH,4S-OH,3'-OSO3H)][ξGln(3R-OH)][X3]; lactam 1-C), for which the molecule was classed as inactive.
Same read-out and setting: to `CC(C)=C1CC2C(CCC2(C)O)C(C)(O)CC1=O` (stereo not drawn) belongs “inactive”.
On to `C[C@]1(OC(=O)/C=C/c2ccc(O)cc2)C[C@@H](O)[C@]2(O)C=CO[C@@H](O[C@@H]3O[C@H](CO)[C@@H](O)[C@H](O)[C@H]3O)C12` (stereo partly drawn), for which the max response was 6.86% (inactive).
